Reference: the supplement of paper PMC9262897, “Low-cost anti-mycobacterial drug discovery using engineered E. coli” (Nature Communications, 2022)
Structures can show the parent of a compound that is named as a salt. ± gives the standard deviation of the averaged measurements.

Assays:
Assay in all cases: growth (OD600 after 10 h); higher = more growth (less inhibition)
[1] = system: E. coli TESEC Alr+ wild-type control; settings: compound 0.1 mM; raw OD600 reference: median of DMSO wells 0.241, cell-free background 0.041
Method: (§1)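 TESEC Mtb Alr E. coli, or the Alr+ wild-type control, in 384-well plates with Prestwick library compounds at 0.1 mM and 1% DMSO, across arabinose induction levels of 1E3 to 1E7 nM. Growth is read as OD600 after 10 h at 37 °C in triplicate biological replicates.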

E. coli TESEC Mtb Alr [2] = settings: compound 0.1 mM
Method: as §1

E. coli TESEC Mtb Asd = settings: compound 0.1 mM
Method: (§2)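 TESEC E. coli strains in which the native enzyme is deleted and replaced by arabinose-inducible Mtb Asd, DapB, CysH or TrpD, each grown in its selective medium. Strains were screened against the Prestwick library at 0.1 mM and 1% DMSO in 384-well format at low and high arabinose induction. Growth is read as OD600 after 10 h in triplicate.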

E. coli TESEC Mtb DapB = settings: compound 0.1 mM
Method: as §2

[3] = system: E. coli TESEC Alr+ wild-type control; settings: compound 0.1 mM; raw OD600 reference: median of DMSO wells 0.49, cell-free background 0.052
Method: (§3)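 TESEC Mtb Alr E. coli (ΔaraC ΔtolC ΔentC Δalr ΔdadX, arabinose-inducible Mtb Alr) or the Alr+ wild-type control strain, grown in defined M9-fructose medium without D-alanine in 96-well plates with Prestwick library compounds at 0.1 mM and 1% DMSO. Low Alr induction is 0.1 µM arabinose and high induction is 10 mM arabinose.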

E. coli TESEC Mtb Alr [4] = settings: compound 0.1 mM; remark: listed apart in the source
Method: as §3

[5] = arabinose 1000 nM, raw OD600 reference: median of DMSO wells 0.294, cell-free background 0.041
[6] = arabinose 10000 nM, raw OD600 reference: median of DMSO wells 0.264, cell-free background 0.041
[7] = arabinose 100000 nM, raw OD600 reference: median of DMSO wells 0.201, cell-free background 0.041
[8] = arabinose 1000000 nM, raw OD600 reference: median of DMSO wells 0.193, cell-free background 0.041
[9] = arabinose 10000000 nM, raw OD600 reference: median of DMSO wells 0.146, cell-free background 0.041
[10] = arabinose induction (level): High, raw OD600 reference: median of DMSO wells 0.331, cell-free background 0.041
[11] = arabinose induction (level): Low, raw OD600 reference: median of DMSO wells 0.417, cell-free background 0.041
[12] = arabinose induction (level): High, raw OD600 reference: median of DMSO wells […], cell-free background 0.041
[13] = arabinose induction (level): Low, raw OD600 reference: median of DMSO wells 0.227, cell-free background 0.041
[14] = arabinose 100 nM, raw OD600 reference: median of DMSO wells 0.413, cell-free background 0.052
[15] = arabinose 10000000 nM, raw OD600 reference: median of DMSO wells […], cell-free background 0.052

| SMILES | growth [1] | growth (E. coli TESEC Mtb Alr [2]; [5]) | growth (E. coli TESEC Mtb Alr [2]; [6]) | growth (E. coli TESEC Mtb Alr [2]; [7]) | growth (E. coli TESEC Mtb Alr [2]; [8]) | growth (E. coli TESEC Mtb Alr [2]; [9]) | growth (E. coli TESEC Mtb Asd; [10]) | growth (E. coli TESEC Mtb Asd; [11]) | growth (E. coli TESEC Mtb DapB; [12]) | growth (E. coli TESEC Mtb DapB; [13]) | growth [3] | growth (E. coli TESEC Mtb Alr [4]; [14]) | growth (E. coli TESEC Mtb Alr [4]; [15]) |
| --- | --- | --- | --- | --- | --- | --- | --- | --- | --- | --- | --- | --- | --- |
| Nc1nc(=S)c2ncn([C@@H]3O[C@H](CO)[C@@H](O)[C@H]3O)c2[nH]1 [Thioguanosine] | 0.0575 ± 0.0014 | 0.0503 ± 0.0022 | 0.0465 ± 0.00055 | 0.0493 ± 0.00055 | 0.0474 ± 0.00055 | 0.05337 ± 0.00021 | 0.209 ± 0.0071 | 0.127 ± 0.014 | 0.174 ± 0.011 | 0.115 ± 0.032 | 0.349 ± 0.02 | 0.225 ± 0.028 | 0.0964 ± 0.0089 |
| OCCN1CCN(CCCN2c3ccccc3C=Cc3ccccc32)CC1 [Opipramol dihydrochloride] | 0.142 ± 0.003 | 0.271 ± 0.023 | 0.245 ± 0.0065 | 0.179 ± 0.0079 | 0.0873 ± 0.0083 | 0.137 ± 0.003 | 0.16 ± 0.019 | 0.276 ± 0.024 | 0.199 ± 0.027 | 0.218 ± 0.04 | 0.464 ± 0.013 | 0.407 ± 0.006 | 0.298 ± 0.0042 |
| c1ccc(CN(CC2=NCCN2)c2ccccc2)cc1 [Antazoline hydrochloride] | 0.2355 ± 0.0022 | 0.279 ± 0.02 | 0.254 ± 0.0091 | 0.194 ± 0.021 | 0.167 ± 0.0018 | 0.14 ± 0.0039 | 0.355 ± 0.017 | 0.441 ± 0.017 | 0.185 ± 0.01 | 0.225 ± 0.043 | 0.5 ± 0.083 | 0.412 ± 0.0059 | 0.364 ± 0.015 |
| C=CCOc1ccccc1OCC(O)CNC(C)C (centres undefined) [Oxprenolol hydrochloride] | 0.2186 ± 0.001 | 0.281 ± 0.0082 | 0.271 ± 0.0046 | 0.1983 ± 0.00078 | 0.208 ± 0.023 | 0.141 ± 0.0071 | 0.332 ± 0.062 | 0.368 ± 0.013 | 0.204 ± 0.0052 | 0.225 ± 0.031 | 0.554 ± 0.095 | 0.414 ± 0.0042 | 0.357 ± 0.0083 |
| CCCNC(C)C(=O)Nc1ccccc1C (centres undefined) [Prilocaine hydrochloride] | 0.234 ± 0.0054 | 0.275 ± 0.011 | 0.264 ± 0.0046 | 0.1867 ± 0.0018 | 0.167 ± 0.0054 | 0.136 ± 0.0076 | 0.322 ± 0.093 | 0.408 ± 0.031 | 0.1776 ± 0.0016 | 0.209 ± 0.023 | 0.493 ± 0.068 | 0.427 ± 0.012 | 0.333 ± 0.008 |
| N/C(=N\C(=O)c1nc(Cl)c(N)nc1N)NCc1ccccc1 [Benzamil hydrochloride] | 0.14 ± 0.0042 | 0.196 ± 0.0093 | 0.256 ± 0.0065 | 0.15 ± 0.0096 | 0.111 ± 0.0026 | 0.161 ± 0.0069 | 0.163 ± 0.006 | 0.199 ± 0.0084 | 0.213 ± 0.023 | 0.232 ± 0.013 | 0.502 ± 0.034 | 0.41 ± 0.0064 | 0.299 ± 0.0065 |
| CS(=O)(=O)c1ccc([C@@H](O)[C@@H](CO)NC(=O)C(Cl)Cl)cc1 [Thiamphenicol] | 0.0517 ± 0.0013 | 0.0511 ± 0.0029 | 0.0394 ± 0.00036 | 0.0517 ± 0.0013 | 0.0395 ± 0.0001 | 0.055 ± 0.0011 | 0.0715 ± 0.0096 | 0.0618 ± 0.0034 | 0.0792 ± 0.0018 | 0.0622 ± 0.0072 | 0.206 ± 0.015 | 0.301 ± 0.012 | 0.086 ± 0.0081 |
| CC(CN1c2ccccc2Sc2ccccc21)N(C)C (centres undefined) [Promethazine hydrochloride] | 0.197 ± 0.0039 | 0.215 ± 0.013 | 0.2742 ± 0.0025 | 0.197 ± 0.018 | 0.13 ± 0.0016 | 0.157 ± 0.004 | 0.139 ± 0.0045 | 0.254 ± 0.021 | 0.221 ± 0.016 | 0.245 ± 0.012 | 0.456 ± 0.026 | 0.409 ± 0.014 | 0.334 ± 0.0051 |
